# From PubChem BioAssay (NCI)
# Several values for one entry are separate records, joined by “and”; a condition that tells them apart may be missing. Equal entries are not always repeated. The panel holds about 83,000 compounds, 20% with a hit somewhere; the sample as a whole holds those more often.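 Percent growth is the endpoint: 0 to 100 indicates growth inhibition (40 means 60% inhibition), 0 means no net growth, and negative values indicate cell death.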 Values without a mark were called inactive. Activity calls are given as the source filed them. Rule for the calls: active = growth percent below 10; inactive = the rest.
# Test system: PC-3 prostate
# Assay: NCI-60 one-dose screen, 48 h (100 = growth as untreated, 0 = no growth, -100 = all killed)
# Conditions: 10 µM unless noted
row,SMILES,growth
1,O=C(NNc1ccccc1)c1ccccc1,75.1% and 53.8%
2,CCOc1ccc(N2C(N)=NC(N)=NC2(C)C)cc1,16% and 39.3%
3,O=C1c2cc3c(cc2-c2c1c1ccc(Cl)cc1c(=O)n2CCCn1ccnc1)OCO3,19.9%

# Test system: SK-MEL-5 melanoma
# Assay: as above
# Conditions: 10 µM unless noted
row,SMILES,growth
1,Cc1ccc(C(=O)Nc2ccc(CN3CCN(C)CC3)c(C(F)(F)F)c2)cc1C#Cc1cnc(N)cc1C#N,-86.5% (active)
2,COc1cc(/C=C(/c2ccccc2)[N+](=O)[O-])c(OC)c2c1OCO2,-40.9% (active)
3,C[C@@H]1CC[C@@H]2[C@@H]1[C@H](OC(=O)/C=C/c1ccccc1)[C@]1(c3ccccc3)C[C@@H](NC(=O)CO)[C@@]2(C)O1,97.9%
4,Nc1ccc(-c2nc3ccc4[nH]ncc4c3c3c2CCCC3)cc1F,4.72% (active)
5,C=C1CCC2C3(C)COC(c4ccc(NC(C)=O)cc4)OC3CCC2(C)C1C/C=C1/C(=O)OCC1O (stereo unspecified),29%
6,Cc1c(C(C)(C)O)cn2ncnc(Oc3ccc(NC(=O)Nc4ccc(Cl)c(C(F)(F)F)c4)cc3)c12,56.2%
7,Cc1ccccc1SSc1ccccc1C,89.6%
8,O=C(CC1(O)C(=O)Nc2ccc(Br)cc21)c1ccc(Cl)cc1 (stereo unspecified),96.8%
9,O/N=C(/c1ccccc1)c1ccc2c3c(cccc13)CC2,98.1% and 91.1%
10,Cc1ccc(/C=C2\COc3ccc(O)c(O)c3C2=O)cc1,1.84% (active)
11,CC1(Cc2ccccc2)CC2=C(C(=O)O1)C(c1ccccc1)NC(=O)N2 (stereo unspecified),95%
12,[Cu+].[NH-][C@H]1C[N-]C(=O)[C@H]([C@H]2CCN=C(N)N2)[N-]C(=O)/C(=C\NC(N)=O)[N-]C(=O)[C@H](CNC(=O)C[C@@H](N)CCCN)[N-]C(=O)[C@H](CO)[N-]C1=O,109%
13,S=c1nc(CS)[nH]c2ccccc12,95.7%
14,Cc1oc2c(Cc3ccc(NC(=O)c4ccc(Cl)cc4)cc3)ncnc2c1C(=O)NO,86.1%
15,COc1ccc2c(c1)CCNC21C(=O)Nc2c(Br)cc(Br)cc21 (stereo unspecified),98.4%
16,COC(=O)c1nc(-c2ccccc2)oc1S(=O)(=O)N(C)CCO,96%
17,[2H]C([2H])([2H])Oc1cccc(/C=C/C(=O)/C=C(/C=C/c2cccc(OC([2H])([2H])[2H])c2OC([2H])([2H])[2H])OB(F)F)c1OC([2H])([2H])[2H],98.6%

row,SMILES,growth
1,N#Cc1ccccc1OCC(=O)Nc1nc2c(s1)COc1ccccc1-2,103%
2,COc1cc(/C=C2/C=C(c3ccc(C(C)(C)C)cc3)N(CCc3ccc(S(N)(=O)=O)cc3)C2=O)cc(OC)c1OC,32.1%
3,Nc1n[nH]c2cccc(C#Cc3cccc(NC(=O)c4ccc(N5CCOCC5)c(C(F)(F)F)c4)c3)c12,23.4%
4,Cc1nn(-c2nc(-c3cc4ccccc4oc3=O)cs2)c(C)c1N=Nc1ccccc1,101%
5,Cc1nnc(NS(=O)(=O)c2ccc(N=Nc3ccc(N)nc3N)cc2)s1,117%
6,COc1ccc(-c2csc(NC(=O)CN3CCN(CCO)CC3)n2)cc1NS(=O)(=O)c1cccc2c(N(C)C)cccc12,58.5%
7,C=C(c1ccc(C(=O)O)cc1)c1cc2c(cc1C)C(C)(C)CCC2(C)C,83% and 76.6%
8,O=[N+]([O-])c1cc(C(F)(F)F)ccc1Sc1ccc(C(F)(F)F)cc1[N+](=O)[O-],82.7%
9,COc1ccc2c(O)c(/C=C3\N=Nc4nc(C)ccc43)oc2c1CC1CCNCC1,81.1%
10,Cc1ccc(Nc2nc(-c3cc(O)c(C)c(C)c3O)cs2)cc1,97.6%
11,COc1cc(N=Nc2ccc(O)c3ncccc23)c2ncccc2c1,43.1%
12,CCCCCCCC/C=C\CCCCCCCCOc1ccccc1CC(=O)NCC[N+]1(C)CCOCC1,89.3%
13,Nc1ccc(S(=O)(=O)c2ccc(N)cc2)cc1,92.8% and 108%
14,C[C@]12CCc3c(ccc4cc(O)ccc34)[C@@H]1C[C@H](O)[C@@H]2O,102%
15,COc1ccc(C(c2cc(OC)c(OC)c(OC)c2)n2ccnc2)cc1O (stereo unspecified),-12.9% (active)
16,CN(C)CCCn1c2c(c3ccc(N4CCNCC4)cc3c1=O)C(=O)c1ccccc1-2,28.7%
